From PubChem BioAssay AID1159580 (chemical genetic matrix, 2015)
The campaign covered roughly 5,500 compounds. About 2,000 (36%) were called active. About 18% were inconclusive and are not listed. Some of the results follow. Values without a mark were called inactive. Cut-off read from the data, not from the text of the source: active = normalized growth mostly below about 0.91 (no sharp cut-off); inconclusive = no clear call, values can overlap the other calls; inactive = mostly above about 0.92.

Assay: chemical genetic growth profiling, strain panel (AID 1159580);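 note: tested at 20 µM; growth read once vehicle control cultures reached saturation at 30 °C; 1 = growth at the plate median or of vehicle wells; lower values mean less growth of the strain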
Details: growth OD
[1] = S. cerevisiae deletion strains, locus YGR078C, strain PAC10, active compounds read low
[2] = S. cerevisiae deletion strains, locus YNL128W, strain TEP1, active compounds read low
[3] = S. cerevisiae deletion strains, locus YNL322C, strain KRE1, active compounds read low
[4] = S. cerevisiae deletion strains, locus YHR030C, strain SLT2, active compounds read low
[5] = S. cerevisiae deletion strains, locus YJL095W, strain BCK1, active compounds read low

**Q.** What does the source list for `C[N+]1(C)CCc2cc3c(cc2[C@H]1[C@@H]1OC(=O)c2c1ccc1c2OCO1)OCO3`?
**A.** normalized growth (S. cerevisiae deletion strains, locus YAL040C, strain CLN3, active compounds read low): 0.982; normalized growth (S. cerevisiae deletion strains, locus YDR150W, strain NUM1, active compounds read low): 0.997; normalized growth (S. cerevisiae deletion strains, locus YER002W, strain NOP16, active compounds read low): 0.991; normalized growth [1]: 1.01; normalized growth [2]: 1; normalized growth (S. cerevisiae deletion strains, locus YNL153C, strain GIM3, active compounds read low): 0.998; normalized growth (S. cerevisiae deletion strains, locus YNL175C, strain NOP13, active compounds read low): 0.987; normalized growth (S. cerevisiae deletion strains, locus YNL197C, strain WHI3, active compounds read low): 1.05; normalized growth (S. cerevisiae deletion strains, locus YNL224C, strain SQS1, active compounds read low): 0.994; normalized growth [3]: 1.01; normalized growth (S. cerevisiae deletion strains, locus YOR083W, strain WHI5 (second series), active compounds read low): 1; normalized growth (S. cerevisiae deletion strains, locus YPL055C, strain LGE1, active compounds read low): 1.01

**Q.** Which normalized growth [4] does the source give for `CCCCCCCCCCCCCCCC(=O)OCC(O)CO` (centres undefined) here?
**A.** 1

**Q.** What about the normalized growth (S. cerevisiae deletion strains, locus YHR079C, strain IRE1, active compounds read low) of the same compound?
**A.** 0.99

**Q.** What about the normalized growth [5] of the same compound?
**A.** 0.967

**Q.** And the normalized growth (S. cerevisiae deletion strains, locus YJR066W, strain TOR1, active compounds read low)?
**A.** 0.936

**Q.** And the normalized growth (S. cerevisiae deletion strains, locus YLR113W, strain HOG1, active compounds read low)?
**A.** 1

**Q.** And the normalized growth (S. cerevisiae deletion strains, locus YNL183C, strain NPR1, active compounds read low)?
**A.** 0.93

**Q.** And the normalized growth (S. cerevisiae deletion strains, locus YOR231W, strain MKK1, active compounds read low)?
**A.** 1.01

**Q.** What about the normalized growth (S. cerevisiae deletion strains, locus YPL256C, strain CLN2, active compounds read low) of the same compound?
**A.** 1.02

**Q.** What does the source list for `CCCCCCCCCCCC(=O)OCC(COP(=O)(O)OCC(O)COP(=O)(O)OCC(COC(=O)CCCCCCCCCCC)OC(=O)CCCCCCCCCCC)OC(=O)CCCCCCCCCCC` (centres undefined)?
**A.** normalized growth (S. cerevisiae deletion strains, locus YBR021W, strain FUR4, active compounds read low): 0.99; normalized growth (S. cerevisiae deletion strains, locus YBR229C, strain ROT2, active compounds read low): 0.967; normalized growth (S. cerevisiae deletion strains, locus YCL029C, strain bik1, active compounds read low): 1.01; normalized growth (S. cerevisiae deletion strains, locus YDL035C, strain GPR1, active compounds read low): 0.663 (active); normalized growth (S. cerevisiae deletion strains, locus YDL074C, strain BRE1, active compounds read low): 0.72 (active); normalized growth (S. cerevisiae deletion strains, locus YDL101C, strain DUN1, active compounds read low): 0.839 (active); normalized growth (S. cerevisiae deletion strains, locus YDL185W, strain tfp1, active compounds read low): 0.981; normalized growth (S. cerevisiae deletion strains, locus YDL192W, strain arf1, active compounds read low): 0.972; normalized growth (S. cerevisiae deletion strains, locus YDR101C, strain arx1, active compounds read low): 1.03; normalized growth (S. cerevisiae deletion strains, locus YDR162C, strain NBP2, active compounds read low): 0.55 (active); normalized growth (S. cerevisiae deletion strains, locus YDR318W, strain mcm21, active compounds read low): 1; normalized growth (S. cerevisiae deletion strains, locus YDR388W, active compounds read low): 1.01; normalized growth (S. cerevisiae deletion strains, locus YDR502C, strain sam2, active compounds read low): 0.978; normalized growth (S. cerevisiae deletion strains, locus YEL061C, strain CIN8, active compounds read low): 0.861 (active); normalized growth (S. cerevisiae deletion strains, locus YER110C, active compounds read low): 1.03; normalized growth (S. cerevisiae deletion strains, locus YER155C, strain BEM2, active compounds read low): 1.02; normalized growth (S. cerevisiae deletion strains, locus YER167W, strain BCK2, active compounds read low): 0.953; normalized growth (S. cerevisiae deletion strains, locus YGL078C, strain dbp3, active compounds read low): 1.02; normalized growth (S. cerevisiae deletion strains, locus YGL086W, strain mad1, active compounds read low): 0.927 (active); normalized growth (S. cerevisiae deletion strains, locus YGL248W, strain PDE1, active compounds read low): 0.876 (active); normalized growth [1]: 0.879; normalized growth (S. cerevisiae deletion strains, locus YGR135W, strain pre9, active compounds read low): 0.923; normalized growth (S. cerevisiae deletion strains, locus YGR229C, strain SMI1, active compounds read low): 0.181 (active); normalized growth (S. cerevisiae deletion strains, locus YGR252W, strain gcn5, active compounds read low): 0.887; normalized growth [4]: 0.965; normalized growth (S. cerevisiae deletion strains, locus YHR079C, strain IRE1 (second series), active compounds read low): 1.04; normalized growth (S. cerevisiae deletion strains, locus YHR094C, strain hxt1, active compounds read low): 1.03; normalized growth (S. cerevisiae deletion strains, locus YHR129C, strain ARP1, active compounds read low): 0.902 (active); normalized growth (S. cerevisiae deletion strains, locus YHR200W, strain rpn10, active compounds read low): 0.995; normalized growth (S. cerevisiae deletion strains, locus YIL066C, strain RNR3, active compounds read low): 0.633 (active); normalized growth (S. cerevisiae deletion strains, locus YIL073C, strain SPO22, active compounds read low): 0.524 (active); normalized growth (S. cerevisiae deletion strains, locus YIL125W, strain kgd1, active compounds read low): 1.03; normalized growth (S. cerevisiae deletion strains, locus YIR030C, strain dcg1, active compounds read low): 1.03; normalized growth [5]: 0.816; normalized growth (S. cerevisiae deletion strains, locus YJL134W, strain LCB3, active compounds read low): 0.975; normalized growth (S. cerevisiae deletion strains, locus YJL168C, strain set2, active compounds read low): 1; normalized growth (S. cerevisiae deletion strains, locus YJL187C, strain SWE1 (second series), active compounds read low): 0.703 (active); normalized growth (S. cerevisiae deletion strains, locus YJR043C, strain POL32, active compounds read low): 0.632 (active); normalized growth (S. cerevisiae deletion strains, locus YKL009W, strain mrt4, active compounds read low): 1.09; normalized growth (S. cerevisiae deletion strains, locus YKL068W, active compounds read low): 1.03; normalized growth (S. cerevisiae deletion strains, locus YKL085W, strain MDH1 (second series), active compounds read low): 1.01; normalized growth (S. cerevisiae deletion strains, locus YKL085W, strain MDH1, active compounds read low): 1.01; normalized growth (S. cerevisiae deletion strains, locus YKL190W, strain CNB1, active compounds read low): 0.682 (active); normalized growth (S. cerevisiae deletion strains, locus YKR001C, strain vps1, active compounds read low): 0.986; normalized growth (S. cerevisiae deletion strains, locus YLR039C, strain RIC1, active compounds read low): 0.671 (active); normalized growth (S. cerevisiae deletion strains, locus YLR058C, strain SHM2, active compounds read low): 0.811 (active); normalized growth (S. cerevisiae deletion strains, locus YLR102C, strain apc9, active compounds read low): 1.02; normalized growth (S. cerevisiae deletion strains, locus YLR262C, strain YPT6, active compounds read low): 0.798; normalized growth (S. cerevisiae deletion strains, locus YLR268W, strain sec22, active compounds read low): 0.937; normalized growth (S. cerevisiae deletion strains, locus YLR330W, strain CHS5, active compounds read low): 0.964; normalized growth (S. cerevisiae deletion strains, locus YLR342W, strain FKS1 (second series), active compounds read low): 0.549 (active); normalized growth (S. cerevisiae deletion strains, locus YLR371W, strain rom2, active compounds read low): 0.971; normalized growth (S. cerevisiae deletion strains, locus YLR418C, strain cdc73, active compounds read low): 0.765 (active); normalized growth (S. cerevisiae deletion strains, locus YML016C, strain PPZ1, active compounds read low): 0.792 (active); normalized growth (S. cerevisiae deletion strains, locus YML032C, strain rad52, active compounds read low): 1.03; normalized growth (S. cerevisiae deletion strains, locus YML124C, strain tub3, active compounds read low): 1.02; normalized growth (S. cerevisiae deletion strains, locus YMR078C, strain ctf18, active compounds read low): 1.02; normalized growth (S. cerevisiae deletion strains, locus YMR223W, strain ubp8, active compounds read low): 0.962; normalized growth (S. cerevisiae deletion strains, locus YMR263W, strain SAP30, active compounds read low): 0.923; normalized growth (S. cerevisiae deletion strains, locus YMR307W, strain GAS1, active compounds read low): 0.475 (active); normalized growth (S. cerevisiae deletion strains, locus YNL067W, strain RPL9B, active compounds read low): 0.891; normalized growth [2]: 0.589 (active); normalized growth (S. cerevisiae deletion strains, locus YNL233W, strain BNI4, active compounds read low): 0.91; normalized growth (S. cerevisiae deletion strains, locus YNL250W, strain rad50, active compounds read low): 1.02; normalized growth (S. cerevisiae deletion strains, locus YNL271C, strain bni1, active compounds read low): 1; normalized growth (S. cerevisiae deletion strains, locus YNL298W, strain CLA4, active compounds read low): 1.01; normalized growth (S. cerevisiae deletion strains, locus YNL307C, strain MCK1, active compounds read low): 1.02; normalized growth [3]: 0.715 (active); normalized growth (S. cerevisiae deletion strains, locus YNR052C, strain pop2, active compounds read low): 0.975; normalized growth (S. cerevisiae deletion strains, locus YOL006C, strain TOP1, active compounds read low): 0.29 (active); normalized growth (S. cerevisiae deletion strains, locus YOL012C, strain htz1): 0.377; normalized growth (S. cerevisiae deletion strains, locus YOL147C, strain pex11, active compounds read low): 1.02; normalized growth (S. cerevisiae deletion strains, locus YOR061W, strain CKA2, active compounds read low): 0.803 (active); normalized growth (S. cerevisiae deletion strains, locus YOR069W, strain VPS5, active compounds read low): 0.951; normalized growth (S. cerevisiae deletion strains, locus YOR136W, strain idh2, active compounds read low): 1.01; normalized growth (S. cerevisiae deletion strains, locus YOR144C, strain elg1, active compounds read low): 1.01; normalized growth (S. cerevisiae deletion strains, locus YOR184W, strain ser1, active compounds read low): 0.926; normalized growth (S. cerevisiae deletion strains, locus YOR316C, strain cot1, active compounds read low): 1.02; normalized growth (S. cerevisiae deletion strains, locus YPR119W, strain clb2, active compounds read low): 1.03; normalized growth (S. cerevisiae deletion strains, locus YPR141C, strain kar3, active compounds read low): 1.02; normalized growth (S. cerevisiae deletion strains, locus YPR163C, strain tif3, active compounds read low): 1.02; normalized growth (S. cerevisiae deletion strains, locus YPR167C, strain met16, active compounds read low): 1.02; normalized growth (S. cerevisiae deletion strains, strain wtn01, active compounds read low): 0.947; normalized growth (S. cerevisiae strains, strain wild type, active compounds read low): 0.56 (active)
